# This is a sample that favours compounds with a hit; in the whole collection about 2.3% have one here.
# ELG1 repair inh = blocks ELG1-dependent DNA repair in HEK293T cells | Potency, µM (top dose mostly 46.1 µM), inactives show at the top dose activity change, negative = inhibition, most hits filed as inhibitors | AID 504467 | actives 2.3% (n = 330,000) | HEK293T ELG1-luciferase reporter, luminescence, 16 h; DNA damage induced by 5-fluorouridine; further: potency means the concentration at half of the fitted maximal effect; on the % scale 0 is the no-effect control and ±100 the full control effect; nearly all actives have a fitted effect of over 55% in size
#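 Overnight (16 hr) co-exposure of 2,000 cells/well to 5-fluorouridine and compound at 37 °C preceded detection. Luciferase was quantified via ONE-Glo luminescence; loss of signal denotes inhibition.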
# TRPV1 potentiator = human TRPV1 potentiation; potentiation, % at 8.33 µM; Q8NER1; actives 0.02% (n = 320,000); TRPV1-expressing cells, Fluo-8 calcium influx, capsaicin EC20 potentiation; in the data active means potentiation above about 80%; inconclusive means between about 30% and that limit; further: 0% is about no effect
# Target sequence (Q8NER1 whole entry, looked up): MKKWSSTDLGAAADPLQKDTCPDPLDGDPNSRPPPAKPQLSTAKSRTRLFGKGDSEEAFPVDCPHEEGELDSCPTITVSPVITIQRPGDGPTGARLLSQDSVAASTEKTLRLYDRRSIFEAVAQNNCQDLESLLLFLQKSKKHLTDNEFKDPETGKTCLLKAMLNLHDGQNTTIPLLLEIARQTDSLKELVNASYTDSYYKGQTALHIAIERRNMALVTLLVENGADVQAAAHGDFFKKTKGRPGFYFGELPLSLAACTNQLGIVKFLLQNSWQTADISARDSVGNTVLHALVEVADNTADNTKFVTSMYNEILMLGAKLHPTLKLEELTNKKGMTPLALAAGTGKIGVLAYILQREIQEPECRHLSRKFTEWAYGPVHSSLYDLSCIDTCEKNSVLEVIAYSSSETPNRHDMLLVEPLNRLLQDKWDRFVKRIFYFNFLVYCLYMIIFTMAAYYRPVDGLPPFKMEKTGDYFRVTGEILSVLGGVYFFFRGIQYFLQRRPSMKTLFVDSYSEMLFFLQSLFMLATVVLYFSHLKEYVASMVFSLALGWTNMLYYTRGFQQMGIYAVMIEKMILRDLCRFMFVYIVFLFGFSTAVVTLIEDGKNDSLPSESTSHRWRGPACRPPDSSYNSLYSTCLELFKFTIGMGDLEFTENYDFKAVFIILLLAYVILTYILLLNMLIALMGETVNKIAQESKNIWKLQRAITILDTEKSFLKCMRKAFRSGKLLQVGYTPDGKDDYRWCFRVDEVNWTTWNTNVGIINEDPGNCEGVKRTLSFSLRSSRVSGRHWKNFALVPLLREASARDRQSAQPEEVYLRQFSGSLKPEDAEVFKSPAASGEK
#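 Fluo-8 calcium influx in TRPV1-expressing cells, kinetic read (ex 480/em 520 nm). Compound added and read 3 min for agonist activity, followed by capsaicin at EC20 final and 2 min further read for enhancement.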
# FUS yeast rescue = rescues growth of FUS-expressing yeast; S. cerevisiae FUS-expressing, growth rescue, OD600, 24 h; Potency, µM (titrated, usually from 76.6 µM), hits mostly activators; actives 0.24% (n = 390,000);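 further: potency means the concentration at half of the fitted maximal effect; plate controls were DMSO vehicle for no effect and reference control for full effect; nearly all actives have a fitted effect of over 55% in size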
#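 Yeast expressing FUS under galactose induction, OD 0.005 in 2% galactose medium; compounds in a dilution series, 24 h at 30C. Growth rescue by absorbance at 600 nm; CP55940 positive control, DMSO negative.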
# Giardia kill = kills Giardia lamblia. Giardia lamblia trophozoite viability. activity change, % at 7.66 µM, hits read low. actives 0.15% (n = 340,000); in the data active means activity change below about -80%; inconclusive means between about -30% and that limit;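 further: parasites exposed to compound for two days anaerobically before the ATP read; on the % scale 0 is the no-effect control and ±100 the full control effect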
#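 Each well holds 100 Giardia trophozoites and compound. After two days (48 hrs) at 37 deg C in anaerobic conditions, ATP is quantified by luminescence.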
# TRPV1 agonist = agonists of human vanilloid receptor 1 (TRPV1) | Q8NER1 | TRPV1-expressing cells, Fluo-8 calcium influx, agonist mode | activation, % at 8.33 µM | actives 0.19% (n = 320,000) | AID 540275; in the data active means activation above about 80%; inconclusive means between about 30% and that limit; further: 0% is about no effect
#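 Cells expressing TRPV1 were dye-loaded with Fluo-8 and read kinetically: 10 s baseline, 3 min after compound (agonist portion), then 2 min after EC20 capsaicin (allosteric enhancer portion). Calcium-bound dye fluorescence at 480/520 nm.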
# * hit, by the source's call; i = inactive; ? = inconclusive; / = not tested or not shown. Unless noted, the call rests on the fitted dose curve; in most records, active means well fitted curve in the direction sought with a large enough effect; inconclusive means small, poorly fitted or top-dose-only effect, or another doubt; inactive means no such curve, though single readings can be large; an effect the other way counts as inactive or inconclusive.
SMILES,ELG1 repair inh,TRPV1 potentiator,FUS yeast rescue,Giardia kill,TRPV1 agonist
CC1Cc2cc(/C=C3/SC(N4CCC(C(N)=O)CC4)=NC3=O)ccc2O1 (configuration not stated),26µM*,12,i,-7,?
Fc1ccc(-c2nnc3ccc(N4CCc5ccccc5C4)nn23)cc1,18µM*,3,i,-2,8
CCOC(=O)c1cc(NC(=O)Cc2ccc(S(=O)(=O)N3CCOCC3)s2)cc(C(=O)OCC)c1,6.5µM*,7,i,7,-4
CN1CCC(=O)N(C(CSc2ccc(Br)cc2)Cc2ccccc2)CC1 (configuration not stated),/,/,/,11,/
O=[N+]([O-])c1cc(Cl)cc(/C=N/NC(=S)Nc2ccc(S(=O)(=O)N3CCOCC3)cc2)c1O,13µM*,5,i,-8,3
Cc1cccc(C)c1OCC(=O)Nc1c(C(=O)c2ccccc2)oc2ccccc12,/,/,i,/,/
CCCCCOc1ccc(Cn2c(=O)oc3ccccc32)cc1,/,/,i,/,/
CCN(c1ccccc1)S(=O)(=O)c1ccc(OC)c(NC(=O)Cc2ccc(OC)c(OC)c2)c1,18µM*,20,i,18,9
COc1ccc(-n2nc(C(=O)NCC(=O)NCc3ccc(F)cc3)c3ccccc3c2=O)cc1,16µM*,-1,i,4,3
O=C(CC[C@H]1O[C@@H](n2ccc(=O)[nH]c2=O)[C@H](O)[C@@H]1O)N[C@H](Cc1ccccc1)C(=O)NCC1CCCO1 (some centres not stated),/,/,i,/,/
O=C(Nc1nc2c(F)cccc2s1)c1ccc([N+](=O)[O-])o1,?,-21,i,-97*,?
CCOC(=O)c1ccc(NC(=O)CN(C)S(=O)(=O)c2ccc(Br)s2)cc1,26µM*,-2,i,5,20
CCOCCCNC(=S)N(Cc1ccco1)Cc1cc2cc3c(cc2[nH]c1=O)OCCO3,?,8,i,12,7
O=C(Cc1ccc(S(=O)(=O)N2CCOCC2)s1)Nc1ccc(N2CCOCC2)cc1,?,-3,i,4,3
COc1ccc(NC(=O)c2ccc3[nH]c(C)cc(=O)c3c2)cc1,/,/,i,/,/
CCOC(=O)c1sc2nc(CC(=O)OC)nc(NCc3ccc(Cl)cc3)c2c1C,5.8µM*,-1,i,2,3
CCN(CC)c1ccc(C(=C2C=CC(=[N+](CC)CC)C=C2)c2ccc(S(=O)(=O)O)cc2S(=O)(=O)[O-])cc1,/,/,32µM*,?,/
Cc1ccccc1-n1c(SCC(=O)c2ccccc2)nnc1-c1ccc(F)cc1,/,/,i,/,/
CC(C)(C)[C@@H]1COC(=O)[C@H](Cc2ccc(F)cc2)C/C=C\C[C@H](CC(=O)N(CCO)Cc2ccccc2)C(=O)N1,21µM*,/,?,6,/
O=C(Nc1nc(-c2ccccc2)cs1)c1ccc2c(=O)n3c(nc2c1)CCCCC3,3.7µM*,11,i,7,5
Cc1cc2ccccn2c1C(=O)c1cccc([N+](=O)[O-])c1,-15%,5,i,5,2
Cc1cc2cc(C(c3nnnn3C3CCCC3)N(Cc3cccnc3)Cc3ccco3)c(=O)[nH]c2cc1C (configuration not stated),18µM*,-1,i,6,19
CCn1c(Oc2ccc(F)cc2)nc2c1c(=O)n(C)c(=O)n2C,8.2µM*,0,i,-6,0
Cc1ccc(Nc2nc(N)nc(CN3CCN(c4ccccc4)CC3)n2)cc1Cl,?,-9,i,-7,20
NS(=O)(=O)c1ccc(NC(=O)c2ccc(S(=O)(=O)N3CCOCC3)o2)cc1,12%,-5,i,9,1
SMILES,ELG1 repair inh,TRPV1 potentiator,FUS yeast rescue,Giardia kill,TRPV1 agonist
O=C(Nc1ccc(Br)cn1)c1ccc(Cl)s1,?,12,i,3,99*
CCc1cccc(NC(=O)c2nc(-c3ccncc3)no2)c1,/,/,i,/,/
CCOc1ccc(CNC(=O)CCS(=O)(=O)c2cc3c(cc2Cl)NC(=O)CO3)cc1OC,/,/,i,/,/
COc1ccc2c(CCNC(=O)/C=C/c3ccc(OC)c(OC)c3)c[nH]c2c1,23µM*,6,i,-13,1
COc1ccc(CNC(=O)COC(=O)c2cc(-c3cccs3)nc3ccccc23)cc1OC,?,-19,?,-17,88*
COc1ccc(CNC(=O)COC(=O)c2n[nH]c3ccccc23)cc1OC,16µM*,6,i,17,4
Cc1cc(C)cc(NC(=O)Nc2ccc3c(c2)N(C)C(=O)CS3)c1,?,-9,i,-1,?
Oc1cccc(-c2nnc(-c3cccc(O)c3)nn2)c1,/,/,/,-80*,/
Cn1cnnc1SCc1ccc(C(=O)N=Nc2c(O)n(Cc3ccc(Cl)cc3)c3ccccc23)cc1,9.2µM*,8,/,64,-1
CCc1ccc(Nc2n[n+](-c3ccccc3)c(-c3ccc(OCc4ccccc4)cc3)s2)cc1,13µM*,-4,?,-1,4
C[C@H](CO)N1C[C@H](C)[C@@H](CN(C)S(=O)(=O)c2ccc(F)cc2)Oc2ccc(NS(=O)(=O)c3cccs3)cc2C1=O,-15%,/,i,11,/
COc1ccccc1NC(=O)C(C)OC(=O)C1CCC(C(C)(C)C)CC1 (configuration not stated),?,14,i,-3,2
O=C(OCn1ncc(Cl)c(Cl)c1=O)c1ccc(C(F)(F)F)cc1,?,3,i,2,11
CCN(C(=O)Cn1ncc2c(=O)oc3ccc(C)cc3c21)c1cc(OC)ccc1OC,/,/,i,/,/
C[C@@H]1CN([C@H](C)CO)C(=O)c2cc(NC(=O)Nc3ccc(C(F)(F)F)cc3)ccc2O[C@H]1CN(C)Cc1ccc(Cl)c(Cl)c1,?,/,?,-11,/
Cc1cc(-c2ccc(N=Nc3c(S(=O)(=O)O)cc4cc(S(=O)(=O)O)cc(N)c4c3O)c(C)c2)ccc1N=Nc1c(S(=O)(=O)O)cc2cc(S(=O)(=O)O)cc(N)c2c1O,7.3µM*,25,/,/,4
O=C(Nc1ccccc1C(F)(F)F)N1CCN(c2ccc3nncn3n2)CC1,0%,-15,i,-7,8
CCN(CC)S(=O)(=O)c1ccc(O)c(NC(=O)c2cc(-c3cc(OC)c(OC)c(OC)c3)nc3ccccc23)c1,16µM*,-7,i,5,?
O=S(=O)(Nc1nc2ccccc2nc1NCc1ccco1)c1ccc(Cl)cc1,0%,9,i,20,0
CCOC(=O)C1CCN(c2cc3c(cc2NC(=O)c2cc(OC)ccc2Br)n(C)c(=O)n3C)CC1,?,-3,i,16,-4
CC(=O)N1CCN(Cc2nc3cc(NC(=O)c4ccccc4C)ccc3n2C)CC1,-9%,26,i,2,2
